# Where “and” joins values, the source holds several entries; their conditions need not be identical. Equal entries are not always repeated. This is part of a sample that, as a whole, favours compounds with a hit. Of some 83,000 tested, about 20% had one in any assay.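 The test compound was applied at a single concentration to cells in 96-well plates for 48 hours, and percent growth was recorded.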 Values without a mark were called inactive. Calls of active or inactive are those of the source. How the source made its calls: active means growth percent below 10; inactive means the rest.
# Tests used:
# Assay in all cases: NCI-60 one-dose screen, 48 h (100 = growth as untreated, 0 = no growth, -100 = all killed)
# Conditions in all cases: 10 µM unless noted
# [1] = tested on: T-47D breast
# [2] = tested on: BT-549 breast
# [3] = tested on: MDA-MB-435 melanoma
# [4] = tested on: SW-620 colon
# [5] = tested on: MCF7 breast
# [6] = tested on: HCT-116 colon
# [7] = tested on: HCC-2998 colon
# [8] = tested on: KM12 colon
SMILES,growth [1],growth [2],growth [3],growth [4],growth [5],growth [6],growth [7],growth [8]
CN(C)CC1(C)Cc2ccsc2C1O (configuration not stated),113% and 100%,113% and 102%,111% and 107%,105% and 112%,110% and 105%,115% and 104%,107% and 103%,116% and 106%
O=c1oc2c(Br)cc(Br)cc2cc1-c1cc(-c2ccc(-c3cc(-c4cc5cc(Br)cc(Br)c5oc4=O)nc(-c4cc5cc(Br)cc(Br)c5oc4=O)c3)cc2)cc(-c2cc3cc(Br)cc(Br)c3oc2=O)n1,98.9%,112%,114%,100%,98%,99.3%,102%,96.1%
Cc1ccc(S(=O)(=O)Nc2cc(Sc3ccccc3)c(O)c3ccccc23)cc1,-1.22% (active),97.1%,-95.4% (active),108%,64.1%,58.9%,106%,86.4%
O=S(=O)(Nc1cc(Sc2cccc3cccnc23)c(O)c2ccccc12)c1ccc(F)cc1,-40.3% (active),30.7%,7.68% (active),-69.3% (active),-53.4% (active),-88.5% (active),40%,16.5%
O=C(CN1C(=O)S/C(=C\C(Cl)=C\c2ccccc2)C1=O)NCCCn1ccnc1,21.3%,43.8%,20.2%,3.27% (active),15%,-57.2% (active),73.5%,33.9%
COc1ccc2c(O)c(/C=C3\N=Nc4nc(C)ccc43)oc2c1CC1CCNCC1,89.5%,60.4%,42.7%,38.9%,67.3%,35.3%,78.1%,38.2%
ON=C1CCCCCCCC1,97.7% and 99.2%,110% and 101%,103% and 113%,108% and 105%,98.9% and 91.3%,105% and 104%,100% and 103%,97% and 97.8%
N=C(N)c1ccc(-c2ccc(-c3ccc(F)cc3)s2)nc1,76.3%,82.1%,70.2%,26%,21.9%,3.54% (active),16.2%,18.7%
CC(=O)Nc1c(I)c(NC(C)=O)c(I)c(C(=O)O)c1I,96.6% and 102%,101% and 97.9%,101% and 102%,102% and 117%,98.6% and 96.9%,110% and 93%,106%,104% and 123%
